According to PubChem BioAssay (EPA / NIEHS):
Active and inactive are the calls of the source. How the source made its calls: active means hit-call score of the fitted dose curve at least 0.9, where 1 is the maximum; inactive means score below 0.9.

Legend:
Details in all cases: mRNA level, 48 h; actives raise or lower the signal
[1] = read-out: Glutamate-cysteine ligase catalytic (GCLC), GCLC (gene 2729); assay: LTEA_HepaRG_GCLC: Life Technologies and Expression Analysis (LTEA) Assay for Glutamate-cysteine ligase catalytic (GCLC) using HepaRG (AID 2283498)
How it was run: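 Differentiated human HepaRG cells, plated 48 h then switched to serum-free induction medium, were exposed in duplicate for 48 h to 8 half-log concentrations topping at 100 uM in 0.5% DMSO. GCLC mRNA was quantified by qRT-PCR against ACTB, GAPDH and POLR2A.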

[2] = read-out: growth arrest and DNA damage 45 (GADD45G), GADD45G (gene 10912); assay: LTEA_HepaRG_GADD45G: Life Technologies and Expression Analysis (LTEA) Assay for growth arrest and DNA damage 45 (GADD45G) using HepaRG (AID 2283499)
How it was run: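 Concentration-response in HepaRG: 48 h dosing, 0.5% DMSO, highest level 100 uM. GADD45G expression by qRT-PCR, normalised to endogenous controls; bidirectional fit to DMSO.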

[3] = read-out: Glutamate-cysteine ligase regulatory (GCLM), GCLM (gene 2730); assay: LTEA_HepaRG_GCLM: Life Technologies and Expression Analysis (LTEA) Assay for Glutamate-cysteine ligase regulatory (GCLM) using HepaRG (AID 2283500)
How it was run: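 Human liver HepaRG cultures receive test chemicals for 48 hours at up to 100 uM in 0.5% DMSO. GCLM expression is measured by qRT-PCR and analysed for increases or decreases against vehicle.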

[4] = read-out: Glutathione S-transferase M3 (GSTM3), GSTM3 (gene 2947); assay: LTEA_HepaRG_GSTM3: Life Technologies and Expression Analysis (LTEA) Assay for Glutathione S-transferase M3 (GSTM3) using HepaRG (AID 2283501)
How it was run: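 Expression of GSTM3 is determined by qRT-PCR in human liver HepaRG cells treated 48 h with an 8-point half-log range from 100 uM in 0.5% DMSO.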

[5] = read-out: Heat shock 70 kDa protein 1 (HSPA1A), gene 3303; assay: LTEA_HepaRG_HSPA1A: Life Technologies and Expression Analysis (LTEA) Assay for Heat shock 70 kDa protein 1 (HSPA1A) using HepaRG (AID 2283502)
How it was run: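 HSPA1A induction in human HepaRG liver cells is measured after 48 h of chemical treatment (100 uM maximum, 0.5% DMSO vehicle). Expression comes from qRT-PCR normalized to endogenous controls.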

[6] = read-out: Hypoxia-inducible factor 1-alpha (Homo sapiens) (UniProt Q16665); assay: LTEA_HepaRG_HIF1A: Life Technologies and Expression Analysis (LTEA) Assay for Hypoxia-inducible factor 1 (HIF1A) Trancription factor using HepaRG (AID 2283503)
How it was run: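 HepaRG, 48 h exposure, 8-pt half-log series from 100 uM, 0.5% DMSO vehicle, duplicates. Readout: HIF1A transcript by qRT-PCR (Fluidigm array), housekeeping-normalised. Bidirectional curve fit vs DMSO baseline.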

[7] = read-out: 3-Hydroxy-3-Methylglutaryl-CoA Synthase 2 (HMGCS2), HMGCS2 (gene 3158); assay: LTEA_HepaRG_HMGCS2: Life Technologies and Expression Analysis (LTEA) Assay for 3-Hydroxy-3-Methylglutaryl-CoA Synthase 2 (HMGCS2) using HepaRG (AID 2283504)
How it was run: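 This steatosis marker was read as HMGCS2 mRNA change in HepaRG cells treated 48 h with up to 100 uM chemical. Normalisation used housekeeping genes; activity in either direction was fitted relative to 0.5% DMSO vehicle.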

HGF (gene 3082) = assay: LTEA_HepaRG_HGF: Life Technologies and Expression Analysis (LTEA) Assay for Hepatocyte Growth Facto (HGF) using HepaRG (AID 2283505)
How it was run: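 Using HepaRG monolayers kept in 0.5% DMSO, chemicals were tested in duplicate over eight half-log concentrations from 100 uM for 48 h. Endpoint: HGF mRNA change relative to DMSO, normalized to ACTB/GAPDH/POLR2A.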

[8] = read-out: Insulin Like Growth Factor 1 (IGF1), IGF1 (gene 3479); assay: LTEA_HepaRG_IGF1: Life Technologies and Expression Analysis (LTEA) Assay for Insulin Like Growth Factor 1 (IGF1) using HepaRG (AID 2283506)
How it was run: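 Using human HepaRG liver cells, IGF1 transcript induction or suppression is measured 48 h after dosing across eight concentrations capped at 100 uM. Values derive from bidirectional concentration-response fitting with DMSO as baseline.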

[9] = read-out: Intercellular Adhesion Molecule 1 (ICAM1), ICAM1 (gene 3383); assay: LTEA_HepaRG_ICAM1: Life Technologies and Expression Analysis (LTEA) Assay for Intercellular Adhesion Molecule 1 (ICAM1) using HepaRG (AID 2283507)
How it was run: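 Using the human liver line HepaRG, compounds are tested in duplicate over 48 h at concentrations up to 100 uM. Expression is determined by TaqMan qRT-PCR, normalized to endogenous controls, and analysed relative to 0.5% DMSO vehicle.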

[10] = read-out: Insulin-like growth factor-binding protein 1 (IGFBP1), IGFBP1 (gene 3484); assay: LTEA_HepaRG_IGFBP1: Life Technologies and Expression Analysis (LTEA) Assay for Insulin-like growth factor-binding protein 1 (IGFBP1) using HepaRG (AID 2283508)
How it was run: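 HepaRG, 48 h, 8 conc. (max 100 uM, half-log), duplicates, 0.5% DMSO. Readout: TaqMan qRT-PCR, ACTB/GAPDH/POLR2A normalisation. Fit: bidirectional vs DMSO.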

[11] = read-out: Interleukin 6 (IL6), IL6 (gene 3569); assay: LTEA_HepaRG_IL6: Life Technologies and Expression Analysis (LTEA) Assay for Interleukin 6 (IL6) using HepaRG (AID 2283509)
How it was run: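 Differentiated human HepaRG cells, plated 48 h then switched to serum-free induction medium, were exposed in duplicate for 48 h to eight half-log concentrations up to 100 uM in 0.5% DMSO. IL6 mRNA measured by qRT-PCR, normalized to ACTB/GAPDH/POLR2A.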

[12] = read-out: Interleukin 6 Receptor (IL6R), IL6R (gene 3570); assay: LTEA_HepaRG_IL6R: Life Technologies and Expression Analysis (LTEA) Assay for Interleukin 6 Receptor (IL6R) using HepaRG (AID 2283510);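 on AC50: TaqMan qRT-PCR signal normalized to ACTB GAPDH and POLR2A housekeeping genes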
How it was run: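 Concentration-response in human liver HepaRG cells: eight concentrations from 100 uM downward by half-logs, 48 h exposure, 0.5% DMSO vehicle. IL6R mRNA change measured by qRT-PCR and fitted in both directions relative to vehicle.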

[13] = read-out: Potassium channel subfamily K member 1 (KCNK1), KCNK1 (gene 3775); assay: LTEA_HepaRG_KCNK1: Life Technologies and Expression Analysis (LTEA) Assay for Potassium channel subfamily K member 1 (KCNK1) using HepaRG (AID 2283511)
How it was run: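 Differentiated human HepaRG cells in serum-free induction medium were exposed in duplicate for 48 h to 8 half-log concentrations up to 100 uM in 0.5% DMSO. KCNK1 mRNA was measured by TaqMan qRT-PCR, normalized to ACTB, GAPDH and POLR2A, and fitted bidirectionally versus DMSO.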

[14] = read-out: Keratin 19 (KRT19), KRT19 (gene 3880); assay: LTEA_HepaRG_KRT19: Life Technologies and Expression Analysis (LTEA) Assay for Keratin 19 (KRT19) using HepaRG (AID 2283512)
How it was run: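 Readout is qRT-PCR of KRT19 mRNA, normalized to ACTB, GAPDH and POLR2A, from HepaRG cells treated 48 h with eight-point half-log dilutions topping at 100 uM. Activity in either direction is scored relative to 0.5% DMSO vehicle.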

[15] = read-out: JUN Transcription Factor, JUN (gene 3725); assay: LTEA_HepaRG_JUN: Life Technologies and Expression Analysis (LTEA) Assay for JUN Transcription Factor using HepaRG (AID 2283513)
How it was run: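 Human HepaRG liver cells receive test chemicals in 0.5% DMSO for 48 h across an eight-point range topping at 100 uM. Expression changes in JUN are scored in both directions against the DMSO vehicle.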

[16] = read-out: Lipase C (LIPC), LIPC (gene 3990); assay: LTEA_HepaRG_LIPC: Life Technologies and Expression Analysis (LTEA) Assay for Lipase C (LIPC) using HepaRG (AID 2283514)
How it was run: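 Differentiated human HepaRG cells in serum-free induction medium were exposed in duplicate for 48 h to eight concentrations (top 100 uM, half-log steps, 0.5% DMSO). LIPC mRNA was quantified by TaqMan qRT-PCR, normalized to ACTB, GAPDH and POLR2A, with bidirectional fitting versus DMSO.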

[17] = read-out: Lipoprotein lipase (LPL), LPL (gene 4023); assay: LTEA_HepaRG_LPL: Life Technologies and Expression Analysis (LTEA) Assay for Lipoprotein lipase (LPL) using HepaRG (AID 2283515)
How it was run: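 Differentiated human HepaRG cells in serum-free induction medium were exposed in duplicate for 48 h to eight half-log concentrations (top 100 uM) in 0.5% DMSO. LPL mRNA was quantified by TaqMan qRT-PCR, normalized to ACTB, GAPDH and POLR2A.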

[18] = read-out: MicroRNA 122 (MIR122), gene 406906; assay: LTEA_HepaRG_MIR122: Life Technologies and Expression Analysis (LTEA) Assay for MicroRNA 122 (MIR122) using HepaRG (AID 2283516); further: the transcript read is the microRNA miR-122
How it was run: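 HepaRG, 48 h exposure, 8-pt half-log from 100 uM, 0.5% DMSO; TaqMan qRT-PCR; bidirectional fit vs DMSO.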

[19] = read-out: Glutathione S-Transferase (GSTA2), GSTA2 (gene 2939); assay: LTEA_HepaRG_GSTA2: Life Technologies and Expression Analysis (LTEA) Assay for Glutathione S-Transferase (GSTA2) using HepaRG (AID 2283497)
How it was run: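 Human HepaRG cells, plated 48 h, then exposed in serum-free induction medium for 48 h to eight half-log concentrations up to 100 uM in 0.5% DMSO, duplicate. GSTA2 mRNA by qRT-PCR, normalized to ACTB/GAPDH/POLR2A; bidirectional fit versus DMSO.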

Measured: AC50

Sequence of Hypoxia-inducible factor 1-alpha (Homo sapiens) (Q16665 whole entry, looked up): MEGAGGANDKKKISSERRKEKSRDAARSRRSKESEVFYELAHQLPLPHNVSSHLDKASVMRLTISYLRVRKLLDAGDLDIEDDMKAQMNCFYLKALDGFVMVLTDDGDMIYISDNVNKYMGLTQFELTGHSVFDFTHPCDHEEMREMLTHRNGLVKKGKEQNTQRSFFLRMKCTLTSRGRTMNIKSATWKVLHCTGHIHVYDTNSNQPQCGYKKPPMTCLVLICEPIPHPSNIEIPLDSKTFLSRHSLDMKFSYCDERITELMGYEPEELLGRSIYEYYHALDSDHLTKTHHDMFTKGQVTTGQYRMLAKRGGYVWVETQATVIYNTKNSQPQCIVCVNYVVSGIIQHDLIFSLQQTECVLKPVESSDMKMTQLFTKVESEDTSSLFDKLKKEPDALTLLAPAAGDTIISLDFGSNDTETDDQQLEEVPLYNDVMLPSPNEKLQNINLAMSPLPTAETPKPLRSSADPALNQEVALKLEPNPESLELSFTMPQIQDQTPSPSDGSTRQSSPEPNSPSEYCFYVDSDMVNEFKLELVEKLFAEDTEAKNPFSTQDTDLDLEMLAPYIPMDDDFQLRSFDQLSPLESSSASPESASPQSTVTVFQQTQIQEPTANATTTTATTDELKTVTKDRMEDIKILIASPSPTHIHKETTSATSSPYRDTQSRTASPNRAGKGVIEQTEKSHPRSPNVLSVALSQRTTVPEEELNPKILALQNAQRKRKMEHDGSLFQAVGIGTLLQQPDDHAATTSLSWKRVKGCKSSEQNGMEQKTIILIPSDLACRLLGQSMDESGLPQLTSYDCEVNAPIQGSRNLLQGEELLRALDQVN

Nc1ccccc1N
active: [1] 86.4 µM | [2] 67.7 µM | [5] 50 µM | [7] 74 µM | [8] 66.8 µM | [10] 13.4 µM | [12] 72.3 µM | [14] 3.62 µM | [16] 62.7 µM | [17] 50 µM | [18] 71.4 µM
inactive: [3] | [4] | [6] | HGF (gene 3082) | [9] | [11] | [13] | [15]

CC1=C(/C=C/C(C)=C/C=C/C(C)=C/CO)C(C)(C)CCC1
inactive: [1] | [2] | [3] | [4] | [6] | [7] | HGF (gene 3082) | [9] | [10] | [11] | [12] | [13] | [14] | [15] | [16] | [17]
active: [5] 68.4 µM | [8] 52.2 µM

CCCCCCCCCCCC(=O)OC
inactive: [19] | [1] | [3] | [4] | [5] | [6] | [7] | [8] | [9] | [10] | [11] | [12] | [13] | [14] | [15] | [16] | [17] | [18]

CCCCCCOCCO
inactive: [19] | [1] | [3] | [4] | [5] | [6] | [7] | [8] | [9] | [10] | [11] | [12] | [13] | [14] | [15] | [16] | [17] | [18]

CCCc1cc(=O)[nH]c(=S)[nH]1
inactive: [19] | [1] | [3] | [4] | [5] | [7] | HGF (gene 3082) | [8] | [9] | [10] | [11] | [12] | [13] | [14] | [15] | [16] | [17] | [18]

Cc1cccc([N+](=O)[O-])c1C
inactive: [1] | [2] | [3] | [4] | [5] | [6] | [7] | HGF (gene 3082) | [8] | [9] | [10] | [11] | [12] | [13] | [14] | [15] | [16] | [17] | [18]

CN[C@H]1CC[C@@H](c2ccc(Cl)c(Cl)c2)c2ccc(S(N)(=O)=O)cc21
inactive: [19] | [1] | [3] | [4] | [6] | HGF (gene 3082) | [13] | [18]
active: [5] 72.1 µM | [7] 50 µM | [8] 87.7 µM | [9] 74.8 µM | [10] 57.7 µM | [11] 77.4 µM | [12] 50 µM | [14] 10.9 µM | [15] 94.5 µM | [16] 15.8 µM | [17] 11.9 µM
